Experimental data: PubChem BioAssay (Tox21)
Records with an inconclusive call do not appear. Active and inactive are the calls of the source. Unless noted, calls come from the whole dose curve; as a rule, active = well fitted curve in the direction sought with a large enough effect in the repeat runs; inconclusive = weak or mixed curves; inactive = no such curve, though single readings can be large; an effect the other way counts as inactive or inconclusive.

What was measured:
[1] = qHTS assay to identify small molecule agonists of the peroxisome proliferator-activated receptor delta (PPARd) signaling pathway - cell viability counter screen (AID 743211); note: nearly all actives have a fitted effect of over 55% in size
Outline: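 PPARd-bla HEK293H cells (UAS-beta-lactamase reporter) were treated with compounds for 17 h at 37 C. Viability was then read in the same wells by CellTiter-Glo luminescence after 30 min at room temperature.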

[2] = biological target: Peroxisome proliferator-activated receptor delta (Homo sapiens) (UniProt Q03181); assay: qHTS assay to identify small molecule agonists of the peroxisome proliferator-activated receptor delta (PPARd) signaling pathway (AID 743212; calls by dose curve)
Outline: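 HEK293H UAS-bla reporter cells, human PPARd system; compounds delivered in DMSO after 5 h plating, then at 37 C. Beta-lactamase FRET read, 2 h RT substrate step.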

[3] = qHTS assay to identify small molecule antagonists of the peroxisome proliferator-activated receptor delta (PPARd) signaling pathway - cell viability counter screen (AID 743213); note: nearly all actives have a fitted effect of over 50% in size
Outline: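 Luminescence from CellTiter-Glo, added after the bla read and incubated 30 min at room temperature, gives viability of HEK293H PPARd-bla cells exposed to compounds for 17 h at 37 C with 300 nM L165041.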

[4] = biological target: Peroxisome proliferator-activated receptor delta (Homo sapiens) (UniProt Q03181); assay: qHTS assay to identify small molecule antagonists of the peroxisome proliferator-activated receptor delta (PPARd) signaling pathway (AID 743215; active = well fitted inhibition curve with a large enough effect in the signal ratio in the repeat runs, not every such curve was filed as active; the % refers to the signal ratio;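 note: cells stimulated with agonist L165041 at 300 nM final during compound exposure; series mostly up to about 62 µM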)
Outline: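 PPARd UAS-bla HEK293H cells were pre-incubated 5 h at 37 C, then given test compounds in DMSO plus agonist L165041 (300 nM final). After 17 h at 37 C, beta-lactamase FRET substrate was added; fluorescence read after 2 h at room temperature.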

[5] = qHTS assay to identify small molecule agonists of the farnesoid-X-receptor (FXR) signaling pathway - cell viability counter screen (AID 743218); note: nearly all actives have a fitted effect of over 45% in size
Outline: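 FXR-UAS-bla HEK 293T cells, plated 5 h at 37 C, were exposed to compounds for 16 h at 37 C. CellTiter-Glo was then added to the same wells as the bla readout; luminescence read after 30 min at room temperature.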

[6] = qHTS assay to identify small molecule antagonists of the farnesoid-X-receptor (FXR) signaling pathway - cell viability counter screen (AID 743221; active = well fitted cell-killing curve with a large enough effect in the repeat runs, not every such curve was filed as active; note: nearly all actives have a fitted effect of over 50% in size)
Outline: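 FXR-UAS-bla HEK 293T cells were treated with test compounds plus chenodeoxycholic acid (50 uM final) for 16 h at 37 C. Cell viability in the same wells was then read as CellTiter-Glo luminescence after 30 min at room temperature.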

[7] = biological target: Vitamin D3 receptor (Homo sapiens) (UniProt P11473); assay: qHTS assay to identify small molecule agonists of the vitamin D receptor (VDR) signaling pathway (AID 743222; calls by dose curve)
Outline: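 VDR-bla cells were plated 4 h at 37C/5% CO2, then exposed to compounds in DMSO for 16 h. After LiveBLAzer B/G FRET substrate addition and 2 h at room temperature, beta-lactamase reporter fluorescence was read.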

[8] = biological target: Bile acid receptor (Homo sapiens) (UniProt Q96RI1); assay: qHTS assay to identify small molecule agonists of the farnesoid-X-receptor (FXR) signaling pathway (AID 743220; active = well fitted activation curve with a large enough effect in the signal ratio in the repeat runs, not every such curve was filed as active; the % refers to the signal ratio)
Outline: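 Beta-lactamase reporter under UAS control in GeneBLAzer FXR HEK 293T cells (5000/well) measured with LiveBLAzer FRET substrate after 2 h at room temperature. Compound exposure lasted 16 h at 37C.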

[9] = biological target: Vitamin D3 receptor (Homo sapiens) (UniProt P11473); assay: qHTS assay to identify small molecule antagonists of the vitamin D receptor (VDR) signaling pathway (AID 743223; active = well fitted inhibition curve with a large enough effect in the signal ratio in the repeat runs, not every such curve was filed as active; the % refers to the signal ratio)
Outline: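 VDR-bla cells were plated, incubated 4 h at 37C, then given compound and 1alpha,25-dihydroxyvitamin D3 (3 nM final). After 16 h at 37C, LiveBLAzer B/G FRET substrate was added for 2 h at room temperature and fluorescence read.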
% is set by controls: 0 for no effect and ±100 for the full control effect.

Chain of Vitamin D3 receptor (Homo sapiens) (P11473 whole entry, looked up): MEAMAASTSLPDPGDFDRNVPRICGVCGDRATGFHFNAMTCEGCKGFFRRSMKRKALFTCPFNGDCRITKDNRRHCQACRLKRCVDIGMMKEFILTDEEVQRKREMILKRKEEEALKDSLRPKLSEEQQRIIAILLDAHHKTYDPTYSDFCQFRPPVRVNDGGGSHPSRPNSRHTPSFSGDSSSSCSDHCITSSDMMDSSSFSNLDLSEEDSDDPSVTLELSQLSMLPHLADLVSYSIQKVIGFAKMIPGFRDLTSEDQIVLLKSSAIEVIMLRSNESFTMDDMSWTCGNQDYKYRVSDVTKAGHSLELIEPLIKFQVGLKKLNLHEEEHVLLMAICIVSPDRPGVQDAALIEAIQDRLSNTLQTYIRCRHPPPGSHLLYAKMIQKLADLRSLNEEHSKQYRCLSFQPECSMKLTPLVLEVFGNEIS
Chain of Peroxisome proliferator-activated receptor delta (Homo sapiens) (Q03181 whole entry, looked up): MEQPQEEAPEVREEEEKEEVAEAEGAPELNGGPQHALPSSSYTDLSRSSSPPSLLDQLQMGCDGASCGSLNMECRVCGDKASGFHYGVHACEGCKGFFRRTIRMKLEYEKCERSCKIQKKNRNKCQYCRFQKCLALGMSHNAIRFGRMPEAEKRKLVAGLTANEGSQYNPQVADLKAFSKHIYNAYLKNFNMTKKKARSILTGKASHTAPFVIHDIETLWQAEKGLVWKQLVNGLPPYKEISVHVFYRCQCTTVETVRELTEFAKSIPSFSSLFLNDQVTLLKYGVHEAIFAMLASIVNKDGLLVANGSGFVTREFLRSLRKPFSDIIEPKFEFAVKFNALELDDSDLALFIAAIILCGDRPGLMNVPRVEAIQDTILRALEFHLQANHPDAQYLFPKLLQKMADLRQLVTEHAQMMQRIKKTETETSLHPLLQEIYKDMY
Chain of Bile acid receptor (Homo sapiens) (Q96RI1 whole entry, looked up): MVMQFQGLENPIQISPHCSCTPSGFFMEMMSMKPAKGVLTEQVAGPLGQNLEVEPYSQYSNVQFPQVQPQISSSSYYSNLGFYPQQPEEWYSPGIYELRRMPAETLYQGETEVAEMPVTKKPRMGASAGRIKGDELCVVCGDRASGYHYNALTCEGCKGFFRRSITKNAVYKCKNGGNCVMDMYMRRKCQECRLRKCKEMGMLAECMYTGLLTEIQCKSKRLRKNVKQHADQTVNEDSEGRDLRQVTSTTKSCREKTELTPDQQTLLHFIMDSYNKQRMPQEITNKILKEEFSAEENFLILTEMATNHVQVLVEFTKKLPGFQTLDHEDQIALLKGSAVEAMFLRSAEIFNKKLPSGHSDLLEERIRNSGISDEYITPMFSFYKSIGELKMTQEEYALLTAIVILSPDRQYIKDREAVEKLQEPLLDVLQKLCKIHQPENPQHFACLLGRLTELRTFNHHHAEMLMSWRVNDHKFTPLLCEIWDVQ

CC(C)CCCCCCN
inactive: Potency [1] | outcome [2] | Potency [3] | outcome [4] | outcome [5] | Potency [6] | outcome [7]

CCN(CC)S(=O)(=O)c1ccc(C(=O)O)cc1
inactive: Potency [1] | outcome [2] | Potency [3] | outcome [4] | outcome [5] | Potency [6] | outcome [7]

CSc1nc(NC2CC2)nc(NC(C)(C)C)n1
inactive: Potency [1] | outcome [2] | Potency [3] | outcome [4] | outcome [5] | Potency [6]

Nc1nc(F)nc2c1ncn2[C@@H]1O[C@H](CO)[C@@H](O)[C@@H]1O
inactive: Potency [1] | outcome [2] | Potency [3] | outcome [4] | outcome [5] | Potency [6]

COC(=O)CCCCCCCCC(=O)OC
inactive: Potency [1] | outcome [2] | Potency [3] | outcome [4] | outcome [5] | outcome [8] | Potency [6] | outcome [7] | outcome [9]

CC(=O)O[C@H](CC(=O)[O-])C[N+](C)(C)C
inactive: Potency [1] | outcome [2] | Potency [3] | outcome [4] | outcome [5] | Potency [6]

COCCOC(=O)CC#N
inactive: Potency [1] | outcome [2] | Potency [3] | outcome [4] | outcome [5] | Potency [6] | outcome [7]

COc1cccc(OC)c1
inactive: Potency [1] | outcome [2] | Potency [3] | outcome [4] | outcome [5] | outcome [8] | Potency [6] | outcome [7] | outcome [9]

C=C(C)C1CC=C(C)C(O)C1 (centres undefined)
inactive: Potency [1] | outcome [2] | Potency [3] | outcome [4] | outcome [5] | Potency [6]

N[C@@H](CS)C(=O)O
inactive: Potency [1] | outcome [2] | Potency [3] | outcome [4] | outcome [5] | Potency [6] | outcome [7]

COc1cc(C)cc(O)c1
inactive: Potency [1] | outcome [2] | Potency [3] | outcome [4] | outcome [5] | Potency [6]

CC(=O)NC(Cc1ccccc1)C(=O)O (centres undefined)
inactive: Potency [1] | outcome [2] | Potency [3] | outcome [4] | outcome [5] | outcome [8] | outcome [7] | outcome [9]

O=C1OC(=O)c2cc([N+](=O)[O-])ccc21
inactive: Potency [1] | outcome [2] | Potency [3] | outcome [4] | outcome [5] | Potency [6] | outcome [7] | outcome [9]

Nc1ccc2cc(S(=O)(=O)O)ccc2c1
inactive: Potency [1] | outcome [2] | Potency [3] | outcome [4] | outcome [5] | outcome [8] | Potency [6] | outcome [7] | outcome [9]

CCN(CC)C(=O)c1ccc(O)c(OC)c1
inactive: Potency [1] | outcome [2] | Potency [3] | outcome [4] | outcome [5] | Potency [6] | outcome [7]

CCCCCCCCCCCl
inactive: Potency [1] | outcome [2] | Potency [3] | outcome [4] | outcome [5] | outcome [8] | Potency [6] | outcome [7] | outcome [9]

CC(=O)OC(C)(C)C
inactive: Potency [1] | outcome [2] | Potency [3] | outcome [4] | outcome [5] | Potency [6]

c1ccc2cnncc2c1
inactive: Potency [1] | outcome [2] | Potency [3] | outcome [4] | outcome [5] | Potency [6] | outcome [7]

O=c1[nH]c(=O)n([C@H]2O[C@H](CO)[C@@H](O)[C@@H]2O)cc1/C=C\Br
inactive: Potency [1] | outcome [2] | Potency [3] | outcome [4] | outcome [5] | Potency [6]

CO[Si](OC)(OC)OC
inactive: Potency [1] | outcome [2] | Potency [3] | outcome [4] | outcome [5] | Potency [6] | outcome [7] | outcome [9]

CC(C)(C)CC(C)(C)N
inactive: Potency [1] | outcome [2] | Potency [3] | outcome [4] | outcome [5] | Potency [6] | outcome [7] | outcome [9]

CN(C)N=Nc1ccccc1
inactive: Potency [1] | outcome [2] | Potency [3] | outcome [4] | outcome [5] | Potency [6] | outcome [7] | outcome [9]

CCCc1ccc(N)cc1
inactive: Potency [1] | outcome [2] | Potency [3] | outcome [4] | outcome [5] | Potency [6] | outcome [7] | outcome [9]

CCCCCCCCCCC1CO1 (centres undefined)
inactive: Potency [1] | outcome [2] | Potency [3] | outcome [4] | outcome [5] | Potency [6] | outcome [9]

NC(=S)Nc1cccc2ccccc12
inactive: activity change, negative = cytotoxicity [1] -1.16% [at 5.95 µM] | activation [2] -6.49% [at 5.95 µM] | viability change, negative = cytotoxic [3] 5.98% [at 6.26 µM] | ratio activity, negative = inhibition [4] -0.221% [at 6.26 µM] | viability change, negative = cytotoxic [5] 18.3% [at 5.95 µM] | activity change, negative = cytotoxicity [6] 8.25% [at 5.95 µM] | activation [7] 4.28% [at 6.01 µM] | activity change, negative = inhibition [9] -15.5% [at 6.95 µM]

O=C(O)C1CCC1
inactive: Potency [1] | outcome [2] | Potency [3] | outcome [4] | outcome [5] | Potency [6] | outcome [7] | outcome [9]

O=c1[nH]c2ccccc2c(=O)n1CCCl
inactive: Potency [1] | outcome [2] | Potency [3] | outcome [4] | outcome [5] | Potency [6] | outcome [7] | outcome [9]

Cc1ccccc1C(=O)O
inactive: Potency [1] | outcome [2] | Potency [3] | outcome [4] | outcome [5] | Potency [6] | outcome [7] | outcome [9]

C=C(C)C(=O)OCCC(C)OC(=O)C(=C)C (centres undefined)
inactive: Potency [1] | outcome [2] | Potency [3] | outcome [4] | outcome [5] | Potency [6] | outcome [7] | outcome [9]

O=Cc1ccccc1[N+](=O)[O-]
inactive: Potency [1] | outcome [2] | Potency [3] | outcome [4] | outcome [5] | Potency [6] | outcome [7] | outcome [9]

Cn1cnc2c(=O)[nH]c(N)nc21
inactive: Potency [1] | outcome [2] | Potency [3] | outcome [4] | outcome [5] | Potency [6] | outcome [7] | outcome [9]

CCC(=O)Nc1cccc(N)c1
inactive: Potency [1] | outcome [2] | Potency [3] | outcome [4] | outcome [5] | Potency [6] | outcome [7] | outcome [9]
